The panel holds about 83,000 compounds, 20% with a hit somewhere; the sample as a whole holds those more often.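 Treatment: one concentration, 48 hours, 96-well format. Scoring: percent growth, with anything below 10 considered active.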 Calls of active or inactive are those of the source.
How the values were obtained:
Experiment in all cases: NCI-60 one-dose screen, 48 h (100 = growth as untreated, 0 = no growth, -100 = all killed)
Settings in all cases: 10 µM
[1] = test system: SR leukemia
[2] = test system: RPMI-8226 leukemia
[3] = test system: OVCAR-8 ovarian
[4] = test system: OVCAR-5 ovarian
[5] = test system: OVCAR-4 ovarian
[6] = test system: SK-OV-3 ovarian
[7] = test system: OVCAR-3 ovarian
[8] = test system: HS 578T breast
[9] = test system: NCI/ADR-RES ovarian
[10] = test system: T-47D breast
[11] = test system: MDA-MB-435 melanoma
[12] = test system: SW-620 colon
[13] = test system: MCF7 breast
[14] = test system: HCT-116 colon
[15] = test system: HCC-2998 colon
[16] = test system: KM12 colon
[17] = test system: BT-549 breast
[18] = test system: IGROV1 ovarian

Measured: growth

CCCCN(CCCC)c1ccc(C(=NC(C)CCCN(CC)CC)c2ccc(N(C)C)cc2)cc1 (centres undefined)
active: [1] -26.2% | [2] -43.6% | [3] -49% | [4] -6.48% | [5] -13.5% | [6] -70.9% | [7] -47.7% | [8] -49.8% | [9] -51% | [10] -55.8% | [11] -87.5% | [12] -66.7% | [13] -80.9% | [14] -81.5% | [15] -59% | [16] -14.3%

COC(=O)c1cnc2c(c1)Oc1ccc(Cl)cc1-c1cc(C)nn1-2
inactive: [1] 89.3% | [2] 95.6% | [3] 96% | [4] 89% | [6] 76.6% | [7] 44.5% | [8] 56% | [9] 70.3% | [10] 59.9% | [17] 83.4% | [11] 91.3% | [12] 66% | [13] 83.4% | [14] 42.6% | [15] 92.1% | [16] 85.8%
active: [5] -13.1%

CS(=O)(=O)Nc1ccc([N+](=O)[O-])cc1Oc1ccccc1
inactive: [1] 87% | [2] 83.2% | [3] 92.1% | [5] 97% | [6] 97.3% | [18] 106% | [7] 95.4% | [8] 98.2% | [9] 96.8% | [10] 84% | [17] 109% | [11] 101% | [12] 104% | [13] 102% | [14] 100% | [15] 93% | [16] 94.5%

Nc1nsc(C(=O)c2ccc(O)cc2)n1
inactive: [1] 99.2% | [2] 90.7% | [3] 91.1% | [4] 93.6% | [5] 105% | [6] 92.8% | [7] 95.2% | [8] 98.1% | [9] 103% | [10] 94.2% | [17] 102% | [11] 104% | [12] 108% | [13] 99.3% | [14] 94.8% | [15] 98.7% | [16] 100%

CNC(=O)c1cc(Oc2ccc(NC(=O)Nc3ccc(Cl)c(C(C)(C)C)c3)c(F)c2)ccn1
inactive: [1] 43.4% | [2] 34.2% | [3] 44.9% | [4] 82.6% | [5] 33.1% | [6] 66.6% | [7] 40.5% | [8] 64% | [9] 40.2% | [10] 20.5% | [17] 47.2% | [11] 29.9% | [12] 69.2% | [13] 16% | [14] 19.7% | [15] 44.2% | [16] 20.9%

Nc1c(C(=O)Nc2ccccc2F)sc2nc3c(cc12)C(=O)CCC3
inactive: [1] 36.7% | [2] 52% | [3] 58.6% | [4] 71.1% | [6] 13.6% | [7] 16.8% | [8] 37.2% | [10] 40.2% | [17] 59.8% | [12] 30% | [13] 22.9% | [14] 32% | [15] 43.8% | [16] 24.6%
active: [9] -4.39% | [11] -25.9%

CC(C)C[C@H](NC(=O)Cn1ccc2ccccc2c1=O)B(O)O
inactive: [2] 11.9% | [3] 88.2% | [5] 93.3% | [6] 96.7% | [18] 107% | [7] 42.3% | [8] 90% | [9] 103% | [10] 39.6% | [17] 58.4% | [12] 42.8% | [13] 31.4% | [14] 32.3% | [15] 72.2% | [16] 93.4%
active: [1] 9.81% | [11] 3.38%

CCn1nc(-c2ccccn2)c2cccnc2c1=S
active: [13] 7.88%
inactive: [1] 61.6% | [2] 55.2% | [3] 79.5% | [4] 97% | [5] 26.5% | [6] 94.7% | [7] 15.4% | [8] 96.6% | [9] 91.5% | [10] 42% | [17] 104% | [11] 81.2% | [12] 79.4% | [14] 17.1% | [16] 72.8%

CN(C)c1ccc2c(c1)OC(N)=C(C#N)C2c1ccc2c(c1)CCCN2C (centres undefined)
active: [7] 3.67% | [9] 0.712% | [11] -5.69% | [14] 7.88%
inactive: [1] 29.5% | [2] 34.5% | [3] 30.9% | [4] 78.2% | [5] 56.3% | [6] 24.4% | [8] 20.1% | [10] 44.5% | [17] 49.4% | [12] 35% | [13] 18.1% | [15] 26.7% | [16] 23.1%

COc1ccc(-c2cc(/C=C3\C(=O)Nc4cc(Cl)ccc43)[nH]n2)cc1
active: [7] -3% | [8] -4.18% | [9] 9.42% | [11] -36.7%
inactive: [1] 19.3% | [2] 19.7% | [3] 48.1% | [5] 64.1% | [6] 28.8% | [18] 42.6% | [10] 47.8% | [17] 63.5% | [12] 19.9% | [13] 11.7% | [14] 26.2% | [15] 56.7% | [16] 19.2%

C=C1C(=O)O[C@H]2[C@H]1CC/C(COC(=O)OCCCCCOC(=O)OC/C1=C/CC[C@@]3(C)O[C@H]3[C@H]3OC(=O)C(=C)[C@@H]3CC1)=C\CC[C@@]1(C)O[C@@H]21
inactive: [6] 54.6% | [8] 33.8% | [9] 42.5%
active: [1] -20.1% | [2] -3.28% | [3] -4.61% | [4] -36.2% | [5] -43% | [7] -97.5% | [10] -45% | [17] -72.7% | [11] -13% | [12] -54.3% | [13] -75.8% | [14] -95.9% | [15] -60.8% | [16] 5.59%

O=C(CSc1nnc(-c2ccc(Cl)cc2)o1)c1ccccc1
inactive: [1] 94% | [2] 96.4% | [3] 96.2% | [4] 97.7% | [5] 112% | [6] 102% | [7] 102% | [8] 101% | [9] 94.9% | [10] 93% | [17] 98.3% | [11] 109% | [12] 107% | [13] 102% | [14] 92.2% | [15] 87.5% | [16] 96.3%

COc1ccc(-c2nc(-c3nc4ccc(OC)cc4[nH]3)c3ccccn23)cc1
inactive: [1] 32.4% | [3] 30.8% | [5] 50.5% | [6] 92.3% | [18] 57.2% | [7] 81.8% | [8] 80% | [9] 50.9% | [10] 36.7% | [17] 77.6% | [11] 81.5% | [12] 93.3% | [13] 69.4% | [14] 66.4% | [15] 86.4%
active: [2] 3.21%

COCc1cc2c(cc1Br)OCO2
inactive: [1] 106% | [2] 95.1% | [3] 98.8% | [4] 92.5% | [5] 111% | [6] 95.3% | [7] 111% | [8] 101% | [9] 88.7% | [10] 98.4% | [17] 105% | [11] 108% | [12] 103% | [13] 96.4% | [14] 98.6% | [15] 95.9% | [16] 104%

O=C1CC[C@@H](C(=O)N[C@H]2CSSC[C@@H](C(=O)N/C=C/c3ccc(O)cc3)NC(=O)[C@H](Cc3ccccc3)NC(=O)[C@@H]3CCCN3C(=O)[C@@H]3CCCN3C2=O)N1
inactive: [1] 99.1% | [2] 96.1% | [3] 100% | [4] 102% | [5] 112% | [6] 93.2% | [7] 106% | [8] 94.4% | [9] 97.8% | [10] 78.3% | [17] 120% | [11] 104% | [12] 97.2% | [13] 96.8% | [14] 99.7% | [15] 98.9% | [16] 97.9%

CCCCCCCCCCN=C(c1ccc(N(C)C)cc1)c1ccc(N(C)C)cc1
active: [9] -3.13% | [11] -14.2%
inactive: [1] 23% | [2] 24.3% | [3] 30.9% | [4] 71.5% | [5] 59.8% | [6] 16.6% | [8] 26.7% | [10] 20.7% | [17] 38.1% | [12] 16.8% | [13] 11.9% | [14] 15.3% | [15] 52.6% | [16] 27.8%

O=c1oc2cc(OS(=O)(=O)C3CC3)ccc2c2c1CCCCCC2
inactive: [1] 52.7% | [2] 49.3% | [3] 82.6% | [5] 65.3% | [6] 89.1% | [18] 103% | [7] 68.7% | [8] 106% | [9] 68.4% | [10] 57.6% | [17] 80.1% | [11] 94.8% | [12] 96.5% | [13] 81.6% | [14] 82.5% | [15] 90.8% | [16] 77.8%

From PubChem BioAssay (NCI)
